Screening data from PubChem.
Marburg entry inh – inhibitors of Marburg virus binding or cell entry; Marburg virus pseudotyped entry inhibition, cell reporter; Potency, µM (highest dose often 37.8 µM), inactives show at the top dose activity change, negative = inhibition, actives largely listed as inhibitors; 300,000 tested, 1.8% active; calls by dose curve; tested in HEK293 cells; further: potency means the concentration at half of the fitted maximal effect
Vaccinia Venus – vaccinia inhibition (Venus reporter); Vaccinia virus Venus reporter expression, fluorescence; Potency, µM (highest dose often 36.5 µM), for the others: at the top dose activity change, negative = inhibition, usual class: inhibitors; 330,000 tested, 0.46% active; AID 720580; calls by dose curve; tested in A549 cells; further: potency means the concentration at half of the fitted maximal effect; nearly all actives have a fitted effect of over 30% in size
Vaccinia mCherry – vaccinia inhibition (mCherry reporter); Vaccinia virus mCherry reporter infection, fluorescence; Potency, µM (titrated, usually from 36.5 µM), without a hit: at the highest dose activity change, negative = inhibition, most hits filed as inhibitors; 310,000 tested, 0.63% active; AID 720579; calls by dose curve; tested in A549 cells; further: potency means the concentration at half of the fitted maximal effect; nearly all actives have a fitted effect of over 35% in size
HCMV antiviral – blocks human cytomegalovirus replication; HFF cells, HCMV-luciferase reporter, 72 h; stronger effect = lower value; AID 1259415; 410,000 tested, 4.5% active; activity change, negative = inhibition, % at 57.5 µM; in the data active means activity change below about -60%; inconclusive means no clear call, values can overlap the other calls; inactive means above about -39%
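Two-dose cell screen: HFF monolayers treated with compounds and infected with luciferase-expressing HCMV at 1 PFU/cell, 72 h at 37C, then lysed for luciferase measurement.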
FMDV antiviral – blocks foot and mouth disease virus. FMDV antiviral cell-based qHTS. Potency, µM (titrated, usually from 57.9 µM), for the others: at the highest dose activity change, negative = inhibition, most hits filed as inhibitors. 410,000 tested, 1.2% active. AID 1159524; calls by dose curve; tested in HEK293T cells; further: read-out not given here; potency means the concentration at half of the fitted maximal effect; nearly all actives have a fitted effect of over 45% in size
Lassa entry inh – inhibitors of Lassa virus binding or cell entry | Lassa virus pseudotype entry inhibition, cell reporter | Potency, µM (doses to about 37.9 µM), without a hit: at the highest dose activity change, negative = inhibition, usual class: inhibitors | 300,000 tested, 1.2% active; calls by dose curve; tested in HEK293 cells; further: potency means the concentration at half of the fitted maximal effect; nearly all actives have a fitted effect of over 50% in size
Numbers without * were called inactive; i = inactive; ? = inconclusive; . = not tested or not shown; [ ] = another dose, or the depositor's remark. In the library only some 6.5% were active in any assay of this set; here they are far more common. On the % scale 0 is the no-effect control and ±100 the full control effect.

SMILES	Marburg entry inh	Vaccinia Venus	Vaccinia mCherry	HCMV antiviral	FMDV antiviral	Lassa entry inh
COc1ccccc1NC(=O)c1ccc(S(=O)(=O)N(C)c2ccccc2OC)cc1	.	.	.	27	?	.
Cc1cc(NC(=O)C(C)SCC(=O)OCC(=O)N(Cc2ccccc2)C(C)(C)C)no1 (stereo not given)	4%	-11%	-8%	-34	-7%	4%
COc1ccc(-c2nn(-c3ccccc3F)cc2CNCCn2nc(C)cc2C)cc1	.	-15%	i	-73*	?	.
COCCCNC(=S)N/N=C/c1ccccc1O	.	.	.	-62*	55%	.
Cc1cc(Cl)ccc1OCC(=O)NC(=S)Nc1ccccc1N1CCOCC1	-1%	-8%	-1%	63	10%	?
CN(Cc1ccco1)C(=O)C1CCN(c2nnc(-n3cccc3)s2)CC1	.	.	.	-11	-3%	.
Cc1ccc2c(c1)Cc1c(C(=O)NN3CCCCC3)nn(-c3ccc(Cl)cc3Cl)c1-2	.	.	.	.	0%	.
Cc1sc2ncn(CC(=O)N3CCN(c4ccccc4)CC3)c(=O)c2c1S(=O)(=O)N1CCN(c2ncccn2)CC1	14%[46.1 µM]	-11%	-11%	9	-17%	-3%[46.1 µM]
Cc1ccc(C2CC(c3ccccc3)=NN2C(=S)Nc2ccccc2)o1 (stereo not given)	?	?	.	-4	-16%	4µM*
CCNc1ncc2nc(-c3ccc(F)cc3)c(=O)n(C)c2n1	.	.	.	.	21%	.
COc1ccc(NC(=O)N(C)[C@H]2C[C@H]3c4[nH]c5ccc(-c6ccc(OC)cc6)cc5c4CCN3C(=O)[C@H]2[C@H](C)O)cc1	.	?	-27%	-68*	-23%	.
Cc1ccccc1NC(=O)CSc1cn(CC(=O)N2CCCCCC2)c2ccccc12	.	-6%	-11%	26	-5%	-11%[46.1 µM]
O=C(Nc1ccc2cn[nH]c2c1)c1c(Cl)cccc1Cl	10%	-21%	-23%	-94*	-9%	15%
COc1cc(NC(=O)c2ccc(-c3nc(COc4ccccc4)c(C)o3)cc2)cc(OC)c1	.	-21%[7.34 µM]	-16%[7.34 µM]	-78*	0%	?
Cc1ccc(-c2nnc(SCCC(=O)Nc3ccccc3)n2C)cc1	.	-19%	-10%	.	.	.
COCc1cc(=O)[nH]c(Nc2nc(C)c3ccccc3n2)n1	3%	.	.	-102*	21%	6%
Cc1cccc(Cn2cc(/C=C/[N+](=O)[O-])c3ccccc32)c1	?	.	.	-99*	?	?
O=C(CCl)N1CCN(C(=O)C2COc3ccccc3O2)CC1 (stereo not given)	?	?	?	-8	?	?
CC(CNc1ccccc1O)C(=O)O (stereo not given)	3%	89µM*	4.5µM*	?	-16%	-4%
O=C(N/N=C/c1ccc(OC(F)F)cc1OC(F)F)c1ccc(Br)cc1	7%	.	.	-38	15%	0%
OC(CSc1ccccc1)CN1CCN(c2ccccc2)CC1 (stereo not given)	?	-12%	-20%	-102*	-10%	-7%
COc1cc(/C=N/N=C(N)N)ccc1OCc1ccccc1Cl	.	.	.	-100*	-39%	.
O=C(COC(=O)c1ccc2ccccc2n1)Nc1cccc(S(=O)(=O)NC2=NCCCCC2)c1	2%	.	.	86	16%	6%
OC1(c2cccnc2)CCN(Cc2ccc3c(c2)CN(Cc2ccc4nsnc4c2)CCO3)CC1	.	-21%	-25%	.	?	.
Cc1cccc(CS(=O)(=O)c2ncc(Cl)c(C(=O)Nc3nnc(C(C)C)s3)n2)c1	?	-6%	-7%	-100*	8.9µM*	?
SMILES	Marburg entry inh	Vaccinia Venus	Vaccinia mCherry	HCMV antiviral	FMDV antiviral	Lassa entry inh
Fc1ccc(Nc2nc(SCc3cccc(F)c3)nc3ccccc23)cc1	.	-12%	-1%	-87*	-3%	-24%[46.1 µM]
COc1ccc(NC(=O)CSc2ncnc3c2cnn3CCc2ccccc2)cc1	?	-20%	-21%[1.46 µM]	102	20%	11µM*
Cc1c(NC(=S)N/N=C/C=C/c2ccc([N+](=O)[O-])cc2)c(=O)n(-c2ccccc2)n1C	4%	-19%	i	-103*	?	2%
CCCOc1cccc(-c2cc(C(=O)N/N=C/c3cccnc3)c3ccccc3n2)c1	?	-2%	i	-83*	?	?
COc1ccc(CC(N)c2csc(NC(=O)Nc3cccc(C(F)(F)F)c3)n2)cc1 (stereo not given)	.	14µM*	?	-39	-15%	.
CC(C)[N+]1(C)[C@@H]2CC[C@H]1CC(OC(=O)[C@@H](CO)c1ccccc1)C2 (stereo not given in full)	.	.	.	.	-7%	.
OCCN1CCN(CCCN2c3ccccc3C=Cc3ccccc32)CC1	7.9µM*	.	.	-24	.	?
O=C(CSc1n[nH]c(-c2ccccn2)n1)Nc1ccc(Cl)cc1	?	-26%	7.9µM*	-96*	-16%	?
COc1cccc(CN2CCN3C=C(C(=O)NC4CCc5ccccc54)OC3=NC2=O)c1 (stereo not given)	.	.	.	13	.	.
COc1ccccc1C(=O)Nc1ccc(NC(=O)c2ccco2)cn1	?	-13%	i	17	27%	22%
CC[N+](CC)(CC)CCOc1ccc(/C=C/c2ccccc2)cc1	.	-28%	-15%	-99*	?	.
COc1ccc(-c2nc(CCNC(=O)Cc3ccc(F)cc3)cs2)cc1	.	-14%	-9%	45	-16%	21%[46.1 µM]
O=C(NCc1ccccc1)C1=CN2CCN(Cc3cccc(Cl)c3)C(=O)N=C2O1	.	.	.	-1	.	.
CCOC(=O)Cc1ncccc1C(=O)Nc1ccc(Oc2ccccc2)cc1	?	-10%	-6%	-98*	-8%	12%
Cn1c(-c2cccc(C(F)(F)F)c2)cc2cnc(Nc3ccc4c(c3)OCCO4)cc21	.	.	.	18	.	.
Cc1cc(-c2ccc(C)c(S(=O)(=O)NC(c3cccs3)C(C)C)c2)on1 (stereo not given)	.	-21%	-30%	-26	58%	-26%[46.1 µM]
Fc1ccc(COc2ccc(Br)cc2CNCC2CCCO2)cc1 (stereo not given)	4µM*	?	?	?	-22%	?
Cc1cc(C)c(NC(=O)c2cc(C)nc3c2c(C)nn3-c2cccc(F)c2)c(C)c1	.	-8%	-10%	22	-12%	?
CC1(C)SC2C(NC(=O)Cc3ccccc3)C(=O)N2C1C(=O)O (stereo not given)	.	-19%	-2%	.	-2%	.
Brc1ccc(-[n+]2c(-c3ccccc3)cc(-c3ccccc3)cc2-c2ccccc2)cc1	.	?	0%	-98*	?	.
CCCCn1c(-c2csc3c2CCCC3)n[nH]c1=S	3%	.	.	44	-7%	0%
COc1ccc(Nc2ncnc3ccc(Br)cc23)cc1OC	?	-21%	?	.	-9%	-15%
COc1ccc(CNC(=O)c2ccc3nc(C(C)C)oc3c2)cc1OC	.	-26%	-21%	8	-23%	-25%[46.1 µM]
CN(C)C(CNC(=S)Nc1ccc(F)cc1)c1cccnc1 (stereo not given)	8%[46.1 µM]	-6%	i	-13	-12%	17%
